Reference: paper PMC4552634, “A New Set of Chemical Starting Points with Plasmodium falciparum Transmission-Blocking Potential for Antimalarial Drug Discovery” (PLoS ONE, 2015)
In all, about 13,000 compounds went through this assay and about 3,200 (25%) showed an effect of 50% or more. The list shows a part of the results.

The compounds below were run on P. falciparum stage V gametocytes. Settings: 48 h, 5 µM; inhibitor.
Design: BacTiter-Glo ATP luminescence viability of purified stage V gametocytes in 384-well plates, per cent inhibition versus DMSO

Row | Compound | % Inhibition
1 | COc1ccc(-c2nonc2NC(=O)c2ccc(OC(C)C)cc2)cc1OC [TCMDC-125130] | 61.65%
2 | CCOc1cc(C)ccc1C1CCN(CCCCNC(=O)c2ccc(NC(=O)c3cc(Cl)cc(Cl)c3)cc2)CC1 [TCMDC-138620] | 9.848%
3 | O=C(N[C@@H](CC1CCCCC1)C(=O)NCCN1CCCCC1)c1ccc(O)c(-c2ccc(Cl)c(Cl)c2)c1 [TCMDC-140862] | 10.77%
4 | N#Cc1cccc(Nc2cc(C(F)(F)F)nc(Nc3ccccc3)n2)c1 [TCMDC-133458] | 7.387%
5 | c1ccc(CN2CCC(NCc3ccc(-c4ccc(CNC5CCCC5)cc4)cc3)CC2)cc1 [TCMDC-140492] | 108.5%
6 | NC(N)=NC(=O)Nc1ccc(Cl)c(C(F)(F)F)c1 [TCMDC-137469] | -12.43%
7 | Cn1ccnc1Sc1ncccc1[N+](=O)[O-] [TCMDC-123944] | 5.094%
8 | O=C(NCCCCN1CCC(c2c[nH]c3ccccc23)CC1)c1sc(-c2ccc(C(F)(F)F)cc2)nc1CO [TCMDC-138780] | -12.54%
9 | CC(C)Cc1cn(-c2nc(-c3nc4ccccc4[nH]3)cs2)c2ccncc12 [TCMDC-132419] | 3.094%
10 | Cc1[nH]c2c(c(=O)c1Cl)-c1ccc(Oc3cccc(C(F)(F)F)c3)cc1C2=O [TCMDC-136022] | 56.81%
11 | O=C(COc1ccccc1)NC1CCN(c2ccnc3cc(Cl)ccc23)C1 (stereo not shown) [TCMDC-133669] | -12.2%
12 | O=S(=O)(Nc1cccc(F)c1CNCc1ccccn1)c1ccc(Cl)c(Cl)c1 [TCMDC-132598] | 71.21%
13 | CCOC(=O)c1cc(C(=O)NCCCCN2CCC(c3cn(C)c4ccccc34)CC2)ccc1-c1ccc(C(F)(F)F)cc1 [TCMDC-138751] | 1.206%
14 | O=C(Nc1ccccc1-c1ccccc1)C1CCCN1C(=O)Nc1ccc(Cl)cc1 (stereo not drawn) [TCMDC-123648] | 32.25%
15 | O=C(Nc1ccc(OC2CCN(Cc3ccc(F)cc3)CC2)c(Cl)c1)c1ccc(F)cc1 [TCMDC-133752] | 7.555%
16 | CC1CCCCC1N(C)C1CCN(CCCNC(=O)C=Cc2ccc(Cl)cc2Cl)CC1 (stereo not shown) [TCMDC-124444] | 93.47%
17 | Cc1noc(-c2ccc3c(c2)CCN(CCC2CCC(NC(=O)c4cc5ccccc5[nH]4)CC2)CC3)n1 (stereo not shown) [TCMDC-139876] | -74.07%
18 | CC(C)c1cccc(C(NC(=O)[C@H]2Cc3ccccc3CN2C(=O)c2cccc(N3CCOCC3)c2)C2CCCC2)c1 (stereo partly shown) [TCMDC-138264] | 2.743%
19 | N#Cc1ccc(-c2ccc(C(=O)Nc3ccc4c(c3)CCN(C3CCC3)CC4)nc2)cn1 [TCMDC-136030] | 49.39%
20 | Cc1[nH]c(C)c(-c2ccc(-c3ccc(F)cc3)cc2)c(=O)c1Cl [TCMDC-137408] | -2.511%
21 | CC(C)CNCc1cccc(-c2ccc(CN(C(=O)NC3CCCCC3)C3CCN(Cc4ccccc4)CC3)cc2)c1 [TCMDC-140634] | 102.1%
22 | Cc1c(O)cccc1Nc1ccnc2ccc(C(F)(F)F)cc12 [TCMDC-138246] | -8.539%

Row | Compound | % Inhibition
23 | O=C(Nc1cccc(CN2CCCN(Cc3ccc(O)cc3)CC2)c1)c1cccc(F)c1 [TCMDC-141816] | -13.75%
24 | COc1cc(C=CC(=O)NC2CCC(CN3CCC(c4c[nH]c5ccccc45)CC3)CC2)cc(OC)c1 (stereo not shown) [TCMDC-139947] | 16.96%
25 | COc1ccc(C(=O)NCC(C)(C)c2nc(-c3ccc(Cl)c(O)c3)c(-c3ccncc3)[nH]2)cc1OCCN(C(C)C)C(C)C [TCMDC-140736] | 2.982%
26 | CCNc1cc(C(=O)NC(Cc2ccccc2)C(O)CNC(C)(C)CCCC(C)C)c(F)c(N2CCCS2(=O)=O)c1 (stereo not shown) [TCMDC-135210] | 12.17%
27 | CCc1cccc(OCCCON2C(N)=NC(N)=NC2(C)C)c1 [TCMDC-131306] | 2.586%
28 | CC(Cc1ccc(CSC(C)C)cc1)NCC(O)c1cccc(Cl)c1 (stereo not drawn) [TCMDC-131525] | 23.17%
29 | CCCCC(=O)Nc1nc2ccc([N+](=O)[O-])cc2s1 [TCMDC-123686] | -7.174%
30 | CN(c1ccc(NC(=O)c2ccc(F)cc2)cc1)C1CCN(Cc2cccc(F)c2)C1 (stereo not shown) [TCMDC-135003] | -17.16%
31 | Nc1c2ccccc2nc2cc([N+](=O)[O-])ccc12 [TCMDC-132031] | 75.87%
32 | COc1ccc(NC(=O)NC2CCN(CCCCCNC(=O)/C=C/c3ccc(Cl)c(Cl)c3)CC2)cc1 [TCMDC-135709] | -22.99%
33 | FC(F)(F)c1cc(C(F)(F)F)c2cc(CNCCCNc3nc4ccccc4[nH]3)[nH]c2c1 [TCMDC-139965] | -11.18%
34 | Cc1cc(CN2CCCN(c3ccc4c(c3)CCN(Cc3ccc(-c5ncc[nH]5)cc3)CC4)CC2)n(C)n1 [TCMDC-136550] | 22.45%
35 | O=C(Nc1ccc([N+](=O)[O-])cc1)Nc1cc(C(F)(F)F)ccc1F [TCMDC-124367] | -37.77%
36 | O=C(c1ccccc1N=Nc1c(-c2ccccc2)[nH]n(-c2ccccc2)c1=O)N1CCOCC1 [TCMDC-125746] | -15.29%
37 | CC(=O)Nc1ccc(OCCCCN(Cc2ccccc2C(F)(F)F)c2ccc(C#N)c(C(F)(F)F)c2)cc1 [TCMDC-132800] | 12.39%
38 | CS(=O)(=O)c1ccc(CCNCc2ccc(-c3ccc(CN(C(=O)c4ccco4)C4CCN(Cc5ccccc5)CC4)cc3)nc2)cc1 [TCMDC-141510] | 87.45%
39 | Cc1nc(-c2ccc(C(F)(F)F)cn2)sc1C(=O)N1CCc2cc3nccc(N4CCN5CCC[C@H]5C4)c3cc21 [TCMDC-140330] | -2.363%
40 | NCC1CCCN1Cc1cccc(-c2ccc(-c3nc4ccc(C(F)(F)F)cc4[nH]3)cc2)c1 (stereo not shown) [TCMDC-132996] | 21.42%
41 | N#Cc1cncc(-c2nc3c(N4CCCC(N)C4)cccc3n2CCNCc2ccccc2)c1 (stereo not shown) [TCMDC-135364] | -9.75%
42 | Cc1cccc2[nH]c(-c3ccc(-c4cccc(CN5CCC(C(N)=O)CC5)c4)cc3)nc12 [TCMDC-132694] | -8.961%
43 | COc1cc(Cc2cnc(NCCN3CCNCC3)nc2N)ccc1OCc1ccc(C(F)(F)F)cc1 [TCMDC-138704] | 48.16%
44 | CN(C)c1cc(NC(=O)Nc2ccccc2)c2ccccc2n1 [TCMDC-123521] | 30.25%

Row | Compound | % Inhibition
45 | COc1cc(-c2cnc(N)c(-c3nc4ccccc4[nH]3)c2)cc(OC)c1OC [TCMDC-138793] | 9.298%
46 | COc1ccc(CNc2nc(NCc3ccccc3)c3cc(OC)c(OC)cc3n2)cc1OC [TCMDC-131893] | 102.4%
47 | Cc1ccc(C(=O)NC2CC2)cc1-c1ccc2c(cnn2S(=O)(=O)c2ccc(F)cc2)c1 [TCMDC-138772] | 31.89%
48 | COCCOc1ccc(Nc2nccc(-c3c(-c4cccc(NC(=O)c5c(F)cccc5F)c4)nn4ccccc34)n2)cc1Cl [TCMDC-135955] | -12.66%
49 | O=C(Nc1ccc(Oc2cccnc2)cc1)C1CCN(Cc2cc(Cl)ccc2O)CC1 [TCMDC-124640] | -32.1%
50 | O=C(/C=C/c1ccc(Cl)c(Cl)c1)N1CCC(CN2CCC(c3c[nH]c4ncccc34)CC2)CC1 [TCMDC-139846] | 9.268%
51 | COC(=O)Nc1cc(C(F)(F)F)ccc1N1CCC(CNS(=O)(=O)c2ccc(OC)cc2)CC1 [TCMDC-134157] | 29.26%
52 | COc1ccc(CNC(=O)c2cnc3c(O)cccc3c2Nc2cccc(NC(=O)c3ccc(F)cc3)c2)cc1.O=C(O)C(F)(F)F [TCMDC-139605] | 78.77%
53 | Cc1ccc(NC(=O)Nc2ccccc2)cc1-c1ccc(C(=O)Nc2ccncc2)cc1 [TCMDC-133701] | -4.063%
54 | CCCCCCc1cc2cc(-c3nc(-c4ccc(OC)cc4)cs3)c(=O)oc2cc1O [TCMDC-124081] | -11.41%
55 | COc1cccc(NC(=O)c2nc(N3CCN(c4ccncc4)CC3)ccc2Cl)c1 [TCMDC-135104] | 27.68%
56 | CC(C)c1ccc(C(NC(=O)C2CCCCC2)c2ccc3cccnc3c2O)cc1 (stereo not shown) [TCMDC-125560] | 15.44%
57 | CCCC(C)c1ccc(N2C(N)=NC(N)=NC2(C)C)cc1 (stereo not shown) [TCMDC-137715] | 12.27%
58 | O=C(NCc1cccc(F)c1)Nc1cccc(-c2ccc(-c3nc4ccc(C(F)(F)F)cc4[nH]3)cc2)c1 [TCMDC-133288] | -40.45%
59 | CC(C)(C)OC(=O)NCc1ccc(Nc2nnc(-c3cccc(C(=O)NCc4cc(C(F)(F)F)cc(C(F)(F)F)c4)c3)o2)cc1 [TCMDC-135229] | 97.34%
60 | O=c1cc(-c2cccc(C(F)(F)F)c2)nc(Nc2ccc(Cl)c(Cl)c2)[nH]1 [TCMDC-132206] | 43.99%
61 | CS(=O)(=O)N1CC2(CCN(CCC(NC(=S)Nc3ccccc3)c3ccc(Cl)c(Cl)c3)CC2)c2ccccc21 (stereo not shown) [TCMDC-141770] | 57.16%
62 | C/C=C/C=C/C1=NCCc2cc(OCCC)ccc21 [TCMDC-137442] | 112.8%
63 | Cc1cc2c(cc1C(F)(F)F)N(C(=O)Nc1cc(OCCN(C)C)cc(C(F)(F)F)c1)CC2 [TCMDC-139873] | 27.41%
64 | Cc1cc(NCCCCCCNc2cc(C)nc3c(C)cccc23)c2cccc(C)c2n1 [TCMDC-125702] | 114%
